Results from PubChem BioAssay (EPA / NIEHS).
A structure can be active in one record and inactive in another. Calls of active or inactive are those of the source. The calls were made as follows: active = hit-call score of the fitted dose curve at least 0.9, where 1 is the maximum; inactive = score below 0.9.

Columns and labels:
[1] = APR_HepG2_P-H2AX_72hr: Apredica 72-hour HepG2 Assay for H2AX Phosphorylation (AID 2282916); details: imaging, actives raise or lower the signal;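 also: phospho-histone H2A.x immunostain intensity per cell marking DNA damage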
Procedure, shortened: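 Human hepatoma HepG2 cells are dosed across ten concentrations (0.39 to 200 uM, 0.5% v/v DMSO) and incubated 72 hr. Phospho-histone H2A.x is then detected by antibody staining alongside c-Jun and Hoechst, and quantified by automated fluorescence imaging.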

[2] = APR_HepG2_MitoMembPot_72hr: Apredica 72-hour HepG2 Assay for Mitochondrial Membrane Potential (AID 2282917); details: imaging, actives raise or lower the signal
Procedure, shortened: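 Membrane potential read by MitoTracker Red CMXRos (250 nM, 30 min, pre-fixation) fluorescence imaging of HepG2 after 72 hr exposure. Ten concentrations, 0.39–200 uM, duplicate wells, 0.5% DMSO; fitted in both directions against DMSO baseline.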

[3] = APR_HepG2_MitoticArrest_72hr: Apredica 72-hour HepG2 Assay for Mitotic Arrest (AID 2282918); details: high-content imaging, actives raise or lower the signal
Procedure, shortened: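 Read-out is phospho-histone H3 immunofluorescence with Hoechst nuclear segmentation, imaged at 20x. Human HepG2 liver cells received ten concentrations (0.39–200 uM, final DMSO 0.5% v/v) for 72 hr before fixation. Gain or loss of signal was fitted relative to DMSO.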

[4] = APR_HepG2_MicrotubuleCSK_72hr: Apredica 72-hour HepG2 Assay for Microtubule CSK Stabilty (AID 2282919); details: HepG2 microtubule cytoskeleton, high-content imaging, actives raise or lower the signal
Procedure, shortened: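 High-content imaging of alpha-tubulin staining in fixed HepG2 cells after 72 hr treatment with ten concentrations from 0.39 to 200 uM (0.5% DMSO). Fitting was bidirectional against DMSO; taxol served as positive control.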

[5] = APR_HepG2_P-H2AX_24hr: Apredica 24-hour HepG2 Assay for H2AX Phosphorylation (AID 2282920); details: high-content imaging, actives raise or lower the signal
Procedure, shortened: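 HepG2, 24 hr, cpd 0.39–200 uM (10 conc, duplicate), DMSO 0.5% v/v final. Fix 3.7% formaldehyde, Triton X-100 permeabilize, anti-phospho-H2A.x 1:200 + Hoechst 2 ug/mL. Imaged, bidirectional fit vs DMSO.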

[6] = APR_HepG2_StressKinase_72hr: Apredica 72-hour HepG2 Assay for Stress Kinase (AID 2282921); details: HepG2 stress kinase (phospho-c-Jun) imaging, actives raise or lower the signal
Procedure, shortened: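 After a 72 h compound treatment spanning 0.39 to 200 uM, formaldehyde-fixed cells are labelled for phosphorylated c-Jun and nuclei, imaged by automated fluorescence microscopy, and activity is fitted in both directions relative to DMSO controls.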

[7] = APR_HepG2_StressKinase_24hr: Apredica 24-hour HepG2 Assay for Stress Kinase (AID 2282922); details: HepG2 stress kinase (phospho-c-Jun) imaging, actives raise or lower the signal
Procedure, shortened: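 High-content imaging of phospho-c-Jun immunofluorescence in fixed, permeabilized HepG2 cells after 24 h dosing. Ten concentrations, 0.39 to 200 uM, run in duplicate at 0.5% v/v DMSO; gain or loss of signal versus DMSO.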

[8] = APR_HepG2_p53Act_72hr: Apredica 72-hour HepG2 Assay for p53 Activation (AID 2282923); details: high-content imaging, actives raise or lower the signal;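 also: average cellular p53 protein immunofluorescence intensity in HepG2 cells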
Procedure, shortened: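 Imaging-based endpoint: after 72 hr compound exposure (up to 200 uM, 0.5% DMSO), fixed and permeabilized monolayers were labelled with anti-p53 antibody and imaged; signal change in either direction was fitted relative to DMSO controls.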

[9] = APR_HepG2_MitoMass_72hr: Apredica 72-hour HepG2 Assay for Mitochondrial Mass (AID 2282924); details: high-content imaging, actives raise or lower the signal;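 also: MitoTracker Red CMXRos stain intensity per cell imaged as mitochondrial mass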
Procedure, shortened: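 Readout is imaged MitoTracker Red (250 nM, 30 min, pre-fixation) signal, fitted bidirectionally against DMSO baseline. Human HepG2 liver cells received compound 0.39–200 uM in duplicate for 72 hr, final DMSO 0.5%.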

[10] = ATG_CRE_CIS: Attagene CIS-FACTORIAL HepG2 Assay for human cAMP Responsive Element (CRE) binding protein 3 (AID 2282926); details: HepG2 CRE cis-reporter, Attagene multiplexed mRNA; actives raise or lower the signal
Procedure, shortened: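 Assay format: transient reporter transfection of HepG2, 24 h treatment, total RNA isolation with DNase I step. Reporter abundance read by fluorescence after PCR and capillary separation; DMSO-normalised gain or loss fitting.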

[11] = biological target: CCAAT/enhancer-binding protein beta (Homo sapiens) (UniProt P17676); experiment: ATG_C_EBP_CIS: Attagene CIS-FACTORIAL HepG2 Assay for human CCAAT/Enhancer Binding Protein (C/EBP) beta (AID 2282927); details: HepG2 Attagene cis-factorial transcription factor reporter; actives raise or lower the signal
Chain of CCAAT/enhancer-binding protein beta (Homo sapiens) (P17676 whole entry, looked up): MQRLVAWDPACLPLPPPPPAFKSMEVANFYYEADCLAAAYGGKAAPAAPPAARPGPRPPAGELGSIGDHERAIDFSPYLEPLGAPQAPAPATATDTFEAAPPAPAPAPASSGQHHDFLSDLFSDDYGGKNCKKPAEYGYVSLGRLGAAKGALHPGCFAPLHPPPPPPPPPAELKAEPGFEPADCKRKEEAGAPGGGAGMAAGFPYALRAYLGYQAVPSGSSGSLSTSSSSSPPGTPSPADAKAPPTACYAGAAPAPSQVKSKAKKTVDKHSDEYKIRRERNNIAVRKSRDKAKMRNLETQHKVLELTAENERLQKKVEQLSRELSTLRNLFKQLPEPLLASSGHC
Procedure, shortened: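 Endogenous transcription factor activity in human liver HepG2 cells is inferred from induction of a CEBPB-linked reporter mRNA. Exposure lasts 24 h; activity is fitted in both directions relative to DMSO.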

[12] = ATG_CMV_CIS: Attagene CIS-FACTORIAL HepG2 Assay for human CMV (Internal Marker) (AID 2282928); details: HepG2 CMV promoter reporter, transcription factor profiling; actives raise or lower the signal;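 also: endpoint acts as a background internal control marker rather than a target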
Procedure, shortened: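 Bidirectional fits against DMSO are applied to reporter mRNA, read by RT-PCR with capillary electrophoresis, from HepG2 cells exposed 24 h. The endpoint serves as an internal CMV background marker within the cis-factorial reporter panel.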

[13] = ATG_DR4_LXR_CIS: Attagene CIS-FACTORIAL HepG2 Assay for human Liver X Receptor (LXR), DR4 submotif (AID 2282929); details: HepG2 Attagene DR4 cis-reporter, mRNA transcription; actives raise or lower the signal
Procedure, shortened: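 Fluorescence intensity of labelled reporter cDNA fragments, separated by capillary electrophoresis, gives the signal. HepG2 cells bearing cis-regulated reporter constructs were treated 24 h; activity fitted bidirectionally relative to DMSO negative control.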

[14] = biological target: Aryl hydrocarbon receptor (Homo sapiens) (UniProt P35869); experiment: ATG_Ahr_CIS: Attagene CIS-FACTORIAL HepG2 Assay for human Aryl Hydrocarbon Receptor (Ahr) (AID 2282930); details: HepG2 AhR cis-factorial reporter transcription; actives raise or lower the signal
Chain of Aryl hydrocarbon receptor (Homo sapiens) (P35869 whole entry, looked up): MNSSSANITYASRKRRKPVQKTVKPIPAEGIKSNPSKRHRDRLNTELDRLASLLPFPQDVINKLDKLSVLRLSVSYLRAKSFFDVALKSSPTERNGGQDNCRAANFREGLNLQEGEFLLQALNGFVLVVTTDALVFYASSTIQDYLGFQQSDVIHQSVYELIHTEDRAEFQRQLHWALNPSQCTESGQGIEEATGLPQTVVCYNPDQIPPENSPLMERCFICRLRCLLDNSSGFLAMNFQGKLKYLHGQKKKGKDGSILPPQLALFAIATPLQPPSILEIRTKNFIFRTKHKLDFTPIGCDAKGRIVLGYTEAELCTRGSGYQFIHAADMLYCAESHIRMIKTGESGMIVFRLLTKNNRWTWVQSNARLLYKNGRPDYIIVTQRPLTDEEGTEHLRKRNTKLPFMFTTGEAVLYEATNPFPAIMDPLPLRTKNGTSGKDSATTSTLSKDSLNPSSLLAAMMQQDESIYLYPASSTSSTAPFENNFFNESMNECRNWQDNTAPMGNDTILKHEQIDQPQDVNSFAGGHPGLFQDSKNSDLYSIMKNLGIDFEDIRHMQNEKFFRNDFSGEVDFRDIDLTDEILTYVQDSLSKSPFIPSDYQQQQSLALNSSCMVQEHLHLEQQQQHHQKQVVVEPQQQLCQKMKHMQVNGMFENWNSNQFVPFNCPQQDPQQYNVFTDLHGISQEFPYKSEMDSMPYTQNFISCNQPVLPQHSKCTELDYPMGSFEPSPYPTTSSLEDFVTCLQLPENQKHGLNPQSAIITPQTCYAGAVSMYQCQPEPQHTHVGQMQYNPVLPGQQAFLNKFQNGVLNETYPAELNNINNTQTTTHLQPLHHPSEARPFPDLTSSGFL
Procedure, shortened: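 Transient MRTU transfection of HepG2 → 24 h compound exposure → total RNA, oligo(dT) RT → PCR, 6-FAM extension, HpaI cut → CE fluorescence. DMSO = baseline; bidirectional curve fit.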

[15] = ATG_AP_2_CIS: Attagene CIS-FACTORIAL HepG2 Assay for human Activator Protein 2 (AP-2) (AID 2282932); details: HepG2 AP-2 cis-reporter, Attagene transcription factor profiling; actives raise or lower the signal
Procedure, shortened: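 Endogenous transcription factor activity is reported through transfected multiplex reporter constructs in HepG2, after 24 h of compound exposure. Transcripts were quantified by RT-PCR and capillary electrophoresis of fluorescent fragments. Bidirectional fit against DMSO.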

[16] = ATG_BRE_CIS: Attagene CIS-FACTORIAL HepG2 Assay for human Bone Morphogenetic Protein (BMP) Response Element (BRE) (AID 2282933); details: HepG2 BMP response element reporter, Attagene transcription factor profiling; actives raise or lower the signal
Procedure, shortened: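 Fluorescence-labelled reporter cDNA fragments, separated by capillary electrophoresis, gave the signal for this component of a 52-readout multiplex. HepG2 cells were transfected, exposed to chemicals for 24 h, and compared with DMSO using bidirectional fitting.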

[17] = biological target: Retinoic acid receptor alpha (Homo sapiens) (UniProt P10276); experiment: ATG_DR5_RAR_CIS: Attagene CIS-FACTORIAL HepG2 Assay for human Retinoic Acid Receptor Alpha (RARE), DR5 submotif (AID 2282934); details: HepG2 Attagene cis-factorial RARE DR5 reporter, mRNA; actives raise or lower the signal;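 as to AC50: reporter responds to endogenous RAR alpha beta and gamma in HepG2 not RARA alone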
Chain of Retinoic acid receptor alpha (Homo sapiens) (P10276 whole entry, looked up): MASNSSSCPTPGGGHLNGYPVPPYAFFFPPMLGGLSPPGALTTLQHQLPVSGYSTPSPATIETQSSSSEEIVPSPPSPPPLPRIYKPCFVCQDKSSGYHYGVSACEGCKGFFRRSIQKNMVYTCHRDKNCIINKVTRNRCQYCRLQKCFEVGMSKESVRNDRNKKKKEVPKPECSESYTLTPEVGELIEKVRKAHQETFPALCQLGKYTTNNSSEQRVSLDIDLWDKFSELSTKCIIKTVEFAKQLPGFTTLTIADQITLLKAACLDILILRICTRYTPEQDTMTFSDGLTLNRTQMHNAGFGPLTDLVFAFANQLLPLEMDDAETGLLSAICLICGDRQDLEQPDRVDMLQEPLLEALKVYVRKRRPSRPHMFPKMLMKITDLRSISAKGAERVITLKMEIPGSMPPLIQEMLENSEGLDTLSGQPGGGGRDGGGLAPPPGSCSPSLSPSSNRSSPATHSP
Procedure, shortened: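 Transient MRTU transfection of HepG2; 24 h compound treatment; TriZol RNA, oligo(dT) RT, PCR, FAM labelling, capillary electrophoresis. Bidirectional fit vs DMSO. Endogenous TF activity at DR5 RARE.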

[18] = ATG_AP_1_CIS: Attagene CIS-FACTORIAL HepG2 Assay for human Activator Protein 1 (AP-1) (AID 2282931); details: HepG2 Attagene cis-factorial AP-1 reporter mRNA; actives raise or lower the signal
Procedure, shortened: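 Multiplexed HepG2 reporter assay, 24 h dosing. mRNA induction detected by RT-PCR plus capillary electrophoresis. Activity fitted in both directions against DMSO.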

[19] = APR_HepG2_NuclearSize_72hr: Apredica 72-hour HepG2 Assay for Nuclear Size (AID 2282925); details: high-content imaging, actives raise or lower the signal
Procedure, shortened: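 Nuclear size was read by high-content imaging of Hoechst 33342 stain after formaldehyde fixation. Compounds ran 72 h on HepG2 at 0.39 to 200 uM, with final DMSO 0.5% v/v. Curves fitted both directions relative to DMSO control.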

Measured: AC50

CCCCCCCCCCCCc1ccccc1S(=O)(=O)O
active: [1] 111 µM | [3] 107 µM | [5] 119 µM | [6] 112 µM | [8] 106 µM | [9] 120 µM
inactive: [2] | [4] | [7] | [10] | [11] | [12] | [13] | [14] | [15] | [16] | [17]

CC(C)(C)CC(C)(C)c1ccc(O)c(-n2nc3ccccc3n2)c1
inactive: [2] | [6] | [7] | [10] | [11] | [13] | [14] | [15] | [16] | [17]
active: [1] 61.7 µM | [3] 35.6 µM | [4] 47.9 µM | [5] 78.4 µM | [8] 19 µM | [9] 42.8 µM | [12] 61.4 µM

CC(C)(C)c1cccc(C(C)(C)C)c1O
inactive: [1] | [3] | [4] | [6] | [7] | [8] | [9] | [11] | [13] | [14] | [15] | [16]
active: [2] 100 µM | [5] 57.3 µM | [10] 146 µM | [12] 100 µM | [18] 128 µM | [17] 100 µM

CC(C)(C)c1ccc(O)c(C(C)(C)C)c1
active: [1] 36.5 µM | [5] 42.8 µM | [6] 56.6 µM | [7] 48.3 µM | [8] 20.3 µM
inactive: [2] | [3] | [4] | [9] | [10] | [11] | [12] | [13] | [14] | [15] | [16] | [17]

CCCOC(=O)c1ccc(O)cc1
inactive: [1] | [2] | [3] | [4] | [5] | [6] | [7] | [8] | [9] | [10] | [11] | [12] | [14] | [15] | [16] | [17]
active: [10] 171 µM | [12] 121 µM | [16] 79.3 µM | [17] 25.2 µM

CC(=O)CC(C)(C)O
inactive: [2] | [6] | [9] | [19] | [10] | [11] | [12] | [13] | [18] | [15] | [16] | [17]
active: [1] 0.032 µM | [3] 0.45 µM | [4] 0.0173 µM | [5] 19.8 µM | [7] 100 µM | [8] 0.0395 µM
